# Laboratory results from PubChem BioAssay.
# Calls of active or inactive are those of the source.
# Assays:
# [1] = optical density shifts of acrAB sulA E. coli – strain DRC41, OD650, 48 h, E. coli filamentation inducer project, primary screen (AID 1152); conditions: higher = more signal, called active from +8 up or from −8 down;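 also: E. coli MC1000 strain DRC41 lacking acrAB efflux pump and sulA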
# [2] = probe aLefty1 binding on compound microarray – biochemical, small-molecule microarray, 635/667 nm fluorescence, primary screen (AID 1153); conditions: higher = more signal;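 also: score merges spot fluorescence with signal-to-noise ratio from the scanned slide images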
# [3] = plasmodial surface anion channel blockers, osmotic lysis – cell-based, P. falciparum Indochina, OD700, 1 h, primary screen (AID 1154); conditions: P. falciparum Indochina infected RBC osmotic lysis, higher = more signal, called active from +8 up or from −8 down
# [4] = plasmodial surface anion channel blockers, osmotic lysis – cell-based, P. falciparum Indochina, OD700, 2 h, primary screen (AID 1155);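 also: lysis reports solute entry through the parasite surface anion channel PSAC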; conditions: P. falciparum Indochina infected erythrocytes, higher = more signal, called active from +8 up or from −8 down
# [5] = changes in parasitized red cell lysis, either direction – P. falciparum Indochina, OD700, 3 h, PSAC antagonist project, primary screen (AID 1156); conditions: P. falciparum-infected erythrocytes, osmotic lysis, higher = more signal, called active from +8 up or from −8 down
# [6] = plasmodial surface anion channel blockers, osmotic lysis – cell-based, P. falciparum Indochina, OD700, 18 h, primary screen (AID 1157); conditions: P. falciparum Indochina infected erythrocytes, osmotic lysis OD700, 18 h; higher = more signal, called active from +8 up or from −8 down
# [7] = S6 kinase pathway phospho-S6 level changes – cell-based, A549, cytoblot, luminescence, serum-stimulated, primary screen (AID 1158); conditions: 5 h, higher = more signal;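 also: serum-stimulated A549 lung adenocarcinoma cells; signal is phosphorylated S6 detected by cytoblot immunostaining with HRP secondary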
# [8] = target: NADPH oxidase 2 (Homo sapiens) (UniProt P04839); experiment: compounds shifting NOX2 Amplex Red fluorescence – cell-based, HEK293-NOX2, PMA-stimulated, NOX inhibitor project, primary screen (AID 1159); conditions: 45 min, higher = more signal, called active from +8 up or from −8 down; also: test concentration not given here
# Chain of NADPH oxidase 2 (Homo sapiens) (P04839 whole entry, looked up): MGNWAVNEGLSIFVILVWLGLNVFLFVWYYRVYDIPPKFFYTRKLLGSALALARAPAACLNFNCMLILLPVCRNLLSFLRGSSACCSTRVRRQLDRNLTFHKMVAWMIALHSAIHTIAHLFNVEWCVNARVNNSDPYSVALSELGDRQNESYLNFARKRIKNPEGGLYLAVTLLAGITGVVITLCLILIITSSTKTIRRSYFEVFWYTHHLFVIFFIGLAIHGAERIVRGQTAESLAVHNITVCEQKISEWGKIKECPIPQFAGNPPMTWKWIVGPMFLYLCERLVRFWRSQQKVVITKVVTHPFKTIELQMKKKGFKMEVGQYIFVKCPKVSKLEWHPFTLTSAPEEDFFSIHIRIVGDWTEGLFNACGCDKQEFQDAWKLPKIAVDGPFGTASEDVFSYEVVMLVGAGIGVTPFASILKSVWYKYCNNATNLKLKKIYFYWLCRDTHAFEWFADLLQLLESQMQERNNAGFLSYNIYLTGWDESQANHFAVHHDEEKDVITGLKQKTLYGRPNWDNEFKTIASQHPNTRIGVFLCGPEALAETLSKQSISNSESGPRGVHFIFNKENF
# [9] = target: NADPH oxidase 4 (Homo sapiens) (UniProt Q9NPH5); experiment: compounds shifting NOX4 Amplex Red fluorescence – cell-based, HEK293-NOX4, tetracycline-induced, NOX inhibitor project, primary screen (AID 1160); conditions: HEK293-NOX4, Amplex Red H2O2 fluorescence, 45 min; higher = more signal, called active from +8 up or from −8 down
# Chain of NADPH oxidase 4 (Homo sapiens) (Q9NPH5 whole entry, looked up): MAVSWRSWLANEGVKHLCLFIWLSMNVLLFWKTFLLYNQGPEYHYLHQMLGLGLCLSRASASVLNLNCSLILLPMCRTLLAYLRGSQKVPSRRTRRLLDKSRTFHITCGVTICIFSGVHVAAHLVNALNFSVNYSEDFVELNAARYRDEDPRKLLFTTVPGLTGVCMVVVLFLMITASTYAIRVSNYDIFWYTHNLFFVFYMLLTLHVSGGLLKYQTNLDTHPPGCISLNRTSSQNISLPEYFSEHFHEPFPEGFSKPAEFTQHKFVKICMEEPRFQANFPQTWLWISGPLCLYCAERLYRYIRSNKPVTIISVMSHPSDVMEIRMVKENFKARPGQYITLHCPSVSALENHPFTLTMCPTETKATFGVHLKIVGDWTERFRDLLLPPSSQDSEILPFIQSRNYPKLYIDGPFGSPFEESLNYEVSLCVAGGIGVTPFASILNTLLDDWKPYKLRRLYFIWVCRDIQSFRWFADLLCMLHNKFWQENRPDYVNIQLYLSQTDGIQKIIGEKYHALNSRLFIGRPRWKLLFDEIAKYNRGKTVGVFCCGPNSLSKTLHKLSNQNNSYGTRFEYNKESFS
# [10] = target: NADPH oxidase 5 (Homo sapiens) (UniProt Q96PH1); experiment: compounds shifting NOX5 Amplex Red fluorescence – cell-based, HEK293-NOX5, NOX inhibitor project, primary screen (AID 1161); conditions: HEK293-NOX5, ionomycin, 45 min, higher = more signal
# Chain of NADPH oxidase 5 (Homo sapiens) (Q96PH1 whole entry, looked up): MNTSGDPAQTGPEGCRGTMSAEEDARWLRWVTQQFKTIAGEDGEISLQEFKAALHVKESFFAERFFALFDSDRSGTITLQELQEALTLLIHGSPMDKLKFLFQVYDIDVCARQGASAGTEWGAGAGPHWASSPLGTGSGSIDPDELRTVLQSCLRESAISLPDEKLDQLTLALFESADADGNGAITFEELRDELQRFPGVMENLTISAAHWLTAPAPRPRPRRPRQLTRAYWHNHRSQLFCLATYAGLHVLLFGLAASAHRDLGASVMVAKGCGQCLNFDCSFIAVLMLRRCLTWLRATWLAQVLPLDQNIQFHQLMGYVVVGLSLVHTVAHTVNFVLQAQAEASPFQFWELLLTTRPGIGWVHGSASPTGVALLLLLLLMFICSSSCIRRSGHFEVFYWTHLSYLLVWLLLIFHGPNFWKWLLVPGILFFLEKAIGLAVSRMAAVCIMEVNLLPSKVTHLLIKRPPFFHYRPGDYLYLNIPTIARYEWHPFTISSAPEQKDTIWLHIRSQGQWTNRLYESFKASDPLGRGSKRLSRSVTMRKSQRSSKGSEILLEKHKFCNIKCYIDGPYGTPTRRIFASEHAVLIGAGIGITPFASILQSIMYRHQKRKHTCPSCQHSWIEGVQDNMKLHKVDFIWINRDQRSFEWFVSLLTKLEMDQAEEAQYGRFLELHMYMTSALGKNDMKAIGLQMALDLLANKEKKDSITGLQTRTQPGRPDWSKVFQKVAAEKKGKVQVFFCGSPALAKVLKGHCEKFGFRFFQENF
# [11] = compound effects on lung adenocarcinoma cell viability – A549, calcein-AM fluorescence, 48 h, basal, profiling panel (AID 1162); conditions: higher = more signal; also: test concentration not given here
# [12] = compound effects on differentiated 3T3-L1 adipocyte viability – cell-based, 3T3-L1 adipocytes, calcein-AM fluorescence, 48 h, basal, profiling panel (AID 1163); conditions: 3T3-L1 adipocytes viability, higher = more signal; also: test concentration not given here
# [13] = compound effects on hepatocellular carcinoma cell viability – HepG2, calcein-AM fluorescence, 48 h, basal, profiling panel (AID 1164); conditions: higher = more signal; also: test concentration not given here
# [14] = compound effects on multiple myeloma cell viability – MM1S, calcein-AM fluorescence, 48 h, basal, profiling panel (AID 1165); conditions: higher = more signal; also: test concentration not given here
# [15] = calcein-AM signal in unstimulated myeloma cells – cell-based, calcein-AM fluorescence, 48 h, PK04 Diversity Set, profiling panel (AID 1166); conditions: RPMI8226 myeloma viability, higher = more signal;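 also: cells grown under basal conditions without added stimulus; test concentration not given here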
# [16] = JC-1 mitochondrial signal, unstimulated HepG2 cells – cell-based, JC-1 fluorescence, 24 h, 100 nL compound, profiling panel (AID 1167); conditions: HepG2 mitochondrial potential, higher = more signal; also: test concentration not given here
# [17] = JC-1 mitochondrial signal, unstimulated adipocytes – cell-based, JC-1 fluorescence, 3T3-L1 adipocytes, 24 h, 100 nL compound, profiling panel (AID 1168); conditions: JC-1 mitochondrial fluorescence, higher = more signal, called active from +8 up or from −8 down; also: test concentration not given here
# [18] = JC-1 mitochondrial signal, unstimulated myeloma cells – cell-based, JC-1 fluorescence, RPMI8226, 24 h, 100 nL compound, profiling panel (AID 1169); conditions: JC-1 mitochondrial potential fluorescence, higher = more signal; also: test concentration not given here
# [19] = JC-1 mitochondrial signal, unstimulated MM1S myeloma – cell-based, JC-1 fluorescence, 24 h, 100 nL compound, profiling panel (AID 1170); conditions: MM1S mitochondrial potential, higher = more signal; also: test concentration not given here
# [20] = resazurin metabolic signal in A549 cells – cell-based, resazurin fluorescence, 24 h, PK04 Diversity Set, profiling panel (AID 1171); conditions: A549 viability, higher = more signal, called active from +8 up or from −8 down; also: test concentration not given here
Structure (SMILES),z-score [1],composite z-score [2],z-score [3],z-score [4],z-score [5],z-score [6],z-score [7],z-score [8],z-score [9],z-score [10],z-score [11],z-score [12],z-score [13],z-score [14],z-score [15],z-score [16],z-score [17],z-score [18],z-score [19],z-score [20]
C=CCC(OC(C)=O)[C@@H]1[C@@H](N(Cc2ccc(-c3ccccc3)cc2)C(=O)c2ccc(-c3ccccc3)cc2)c2cc(OCCCO)ccc2N1C(=O)c1ccc2ccccc2n1 (stereo not given in full),0.803 (inactive),0.026,0.135 (inactive),0.078 (inactive),-0.452 (inactive),-0.033 (inactive),0.364,1.18 (inactive),1.33 (inactive),1.17,0.393,0.167,0.486,-0.265,-0.189,2.22,-0.124 (inactive),-0.742,-0.133,1.67 (inactive)
COc1ccc([Si](C)(C)[C@H]2[C@H](CCn3cc([C@H](O)c4ccccc4)nn3)O[C@@]3(C(=O)N(c4ccccc4)c4ccccc43)[C@@H]2C)cc1,1.13 (inactive),0.0004,6.6 (inactive),1.67 (inactive),0.56 (inactive),1.23 (inactive),0.448,1.47 (inactive),1.3 (inactive),1.33,-0.13,0.885,-1.31,-0.54,-3.18,1.63,0.291 (inactive),-0.932,-0.794,-0.853 (inactive)
CCOC(=O)C[C@H]1[C@H](OC(=O)Cc2ccc3c(c2)OCO3)[C@@H](NC(=O)c2ccccc2)c2cc(OCCCO)ccc2N1C(=O)Cc1ccc(OC)cc1,1.57 (inactive),-0.31,9.58 (active),0.828 (inactive),-0.288 (inactive),-0.129 (inactive),2.91,-0.986 (inactive),0.205 (inactive),-1.1,3.09,1.19,1.01,0.856,0.434,1.53,-0.947 (inactive),0.133,-0.851,0.0119 (inactive)
C=CC[C@]1(C(=O)N(C)C)COC(c2ccc(OCCCO)cc2)=N1,-2.4 (inactive),0.0087,8.04 (active),0.627 (inactive),2.32 (inactive),0.0256 (inactive),0.116,-0.898 (inactive),-0.581 (inactive),-2.06,0.345,0.911,-0.8,-0.424,0.304,-1.26,-0.133 (inactive),-0.676,1.23,-0.497 (inactive)
COc1cccc(C[C@H]2C[C@@H](CO[Si](C(C)C)(C(C)C)C(C)C)N3C(=O)[C@@]4(C(C)=O)O[C@@]23[C@@H]2C(=O)N(C)C(=O)[C@@H]24)c1,-0.848 (inactive),-0.0061,1.31 (inactive),0.576 (inactive),-0.176 (inactive),0.0375 (inactive),-0.669,-0.175 (inactive),0.746 (inactive),0.181,-2.05,0.202,-0.342,-1.9,-1.38,-1.64,1.29 (inactive),-0.846,-0.661,0.712 (inactive)
C=CCOC(=O)[C@H]1[C@@H]2C(=O)O[C@@H](c3ccccc3)[C@@H](c3ccccc3)N2[C@@H](c2ccc(OCCOC(=O)[C@H]3C[C@H]4C(=O)NCC(=O)N4[C@H]3c3ccc(O)cc3)cc2)[C@]12C(=O)Nc1ccc(I)cc12,0.345 (inactive),0.0359,2.6 (inactive),2.66 (inactive),1.02 (inactive),1.33 (inactive),0.839,1.54 (inactive),1.5 (inactive),1.22,-0.362,0.34,1.78,0.782,0.483,-1.63,0.266 (inactive),-0.398,-1.43,0.144 (inactive)
COCC(=C=CC[C@@H](O)c1ccc(OCCO)cc1)C[C@@H](O)COCc1ccccc1,1.81 (inactive),0.0299,7.41 (inactive),0.416 (inactive),0.766 (inactive),-0.756 (inactive),2.43,-1.16 (inactive),-0.479 (inactive),-2.03,0.517,0.657,0.712,0.105,0.0253,-1.77,0.914 (inactive),-0.725,-1.03,0.583 (inactive)
CN(C)CCCC[C@@H]1NC(=O)[C@@H]2C[C@H](C(=O)NCc3ccc(F)cc3)[C@H](c3ccc(O)cc3)N2C1=O,-0.876 (inactive),-0.0501,1.98 (inactive),0.947 (inactive),-1.62 (inactive),0.35 (inactive),0.359,0.391 (inactive),-0.25 (inactive),0.714,-0.467,-0.904,0.263,0.135,-0.0865,0.393,-0.0839 (inactive),-0.963,-0.187,-0.454 (inactive)
